High-throughput results as filed in PubChem BioAssay.
Most compounds without a hit are left out; they make up all but 9.4% or so of the library.
IMPase cell inh = qHTS Assay for Identifying the Cell-Membrane Permeable IMPase Inhibitors. CHO-M1 cells, IP1 accumulation, HTRF TR-FRET ratio. inhibition (IP1 accumulation), % at 46.1 µM. Inositol monophosphatase 1 (Rattus norvegicus), P97697. 120,000 tested, under 10 active; active means well fitted curve in the direction sought with a large enough effect in the signal ratio, not every such curve was filed as active; inconclusive means small, poorly fitted or top-dose-only effect, or a change in a side signal; inactive means no such curve, though single readings can be large or run the other way; the % refers to the signal ratio;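 further: cells stimulated with carbachol in lithium chloride buffer; plate controls were DMSO basal wells for no effect and reference inhibitor wells for full effect; higher means more IMPase inhibition seen as more IP1 and lower FRET ratio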
Target sequence (P97697 whole entry, looked up): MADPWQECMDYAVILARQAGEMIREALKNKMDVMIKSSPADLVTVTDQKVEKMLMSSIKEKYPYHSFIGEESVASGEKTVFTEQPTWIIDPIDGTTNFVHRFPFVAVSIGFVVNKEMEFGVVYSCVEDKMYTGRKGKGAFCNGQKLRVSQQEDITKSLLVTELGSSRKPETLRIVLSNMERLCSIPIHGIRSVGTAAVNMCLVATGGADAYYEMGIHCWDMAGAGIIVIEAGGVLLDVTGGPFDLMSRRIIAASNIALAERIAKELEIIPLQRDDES
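Carbachol-driven Gq signalling in CHO-M1 cells (2000/well) generates IP1. Compounds that block IMPase raise IP1 and so reduce the FRET signal from Eu-anti-IP1 and d2-IP1 after a 10 min room-temperature lysis.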
HPGD block = qHTS Assay for Inhibitors of HPGD (15-Hydroxyprostaglandin Dehydrogenase); 15-hydroxyprostaglandin dehydrogenase [NAD(+)] (Homo sapiens), P15428; purified HPGD, NADH fluorescence kinetic, PGE2 substrate; Potency, µM, without a hit: at the top dose activity change, negative = inhibition, usual class: inhibitors; 150,000 compounds, 4.3% hits; AID 894, 2007; active means well fitted inhibition curve with a large enough effect, not every such curve was filed as active; inconclusive means small, poorly fitted or top-dose-only effect, or another doubt; inactive means no such curve, though single readings can be large or run the other way; further: potency means the concentration at half of the fitted maximal effect; on the % scale 0 is the no-effect control and ±100 the full control effect
Target sequence (P15428 whole entry, looked up): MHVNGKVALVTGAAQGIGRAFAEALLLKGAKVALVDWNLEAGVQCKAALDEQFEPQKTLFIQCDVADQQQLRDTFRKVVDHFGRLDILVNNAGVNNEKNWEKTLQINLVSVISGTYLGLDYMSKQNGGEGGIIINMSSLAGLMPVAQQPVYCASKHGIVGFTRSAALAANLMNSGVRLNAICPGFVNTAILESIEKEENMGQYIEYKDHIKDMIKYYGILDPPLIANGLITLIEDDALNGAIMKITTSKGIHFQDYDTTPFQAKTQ
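20 nM HPGD preincubated 15 min at room temperature with compound in 50 mM Tris-HCl pH 8, 0.01% Tween 20. Started with 1 mM NAD+ and 30 uM prostaglandin E2; NADH fluorescence (360/450 nm) read 5 times over 30-s intervals, last minus first.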
IMPase Li inh = qHTS Assay for Identifying the Cell-Membrane Permeable IMPase Inhibitors: Potentiation with Lithium. 210,000 compounds, 0.35% hits. AID 1457, 2008. Potency, µM (top dose mostly 59.4 µM), for inactives: at the highest dose activity, negative = IMPase inhibition, hits mostly inhibitors. CHO-M1 cells, IP1 TR-FRET (IP-One), carbachol + lithium;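 further: IP1 builds up when IMPase is blocked and the TR-FRET signal falls; potency means the concentration at half of the fitted maximal effect; plate controls were basal vehicle for no effect and high inhibitor control for full effect; nearly all actives have a fitted effect of over 50% in size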
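Steps: plate 2000 CHO-M1 cells per well and culture 16–30 h; add compound and lithium; incubate 30 min, 37C; add d2-IP1 tracer and Eu cryptate anti-IP1 antibody in lysis buffer; read after 10 min at room temperature.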
HTT aggregate = qHTS Multiplex Assay to Identify Dual Action Probes in a Cell Model of Huntington: Aggregate Formation (GFP); Potency, µM (series often up to 46.1 µM), without a hit: top-dose activity change, negative = inhibition, usual class: inhibitors; AID 1688, 2009; 220,000 compounds, 1.1% hits; PC12 HttQ103-GFP aggregates, Acumen cytometry, 40 h; further: potency means the concentration at half of the fitted maximal effect; on the % scale 0 is the no-effect control and ±100 the full control effect; nearly all actives have a fitted effect of over 60% in size
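Quantitative HTS on tebufenozide-induced (100 nM) PC12 cells stably expressing polyQ103 Huntingtin exon 1–GFP. Reduction of bright GFP aggregates, detected by laser scanning cytometry after lysis, identified actives across the titration.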
ALDH1A1 block = qHTS Assay for Inhibitors of Aldehyde Dehydrogenase 1 (ALDH1A1) | Aldehyde dehydrogenase 1A1 (Homo sapiens), P00352 | Purified ALDH1A1, NADH fluorescence, propionaldehyde substrate | Potency, µM (doses to about 75.3 µM), for inactives: top-dose activity, negative = inhibition, most hits filed as inhibitors | 220,000 compounds, 7.3% hits; active means well fitted inhibition curve with a large enough effect, not every such curve was filed as active; inconclusive means small, poorly fitted or top-dose-only effect, or another doubt; inactive means no such curve, though single readings can be large or run the other way;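 further: potency means the concentration at half of the fitted maximal effect; plate controls were no enzyme wells and a reference inhibitor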
HTT cytoprotect = qHTS Multiplex Assay to Identify Dual Action Probes in a Cell Model of Huntington: Cytoprotection (ATP) | Potency, µM (highest dose often 56.4 µM), without a hit: cytoprotection (ATP increase), most hits filed as activators | 230,000 compounds, 0.14% hits | AID 1471, 2008 | PC12 HTT-Q103 induced, cytoprotection, ATP luminescence, 40 h; further: potency means the concentration at half of the fitted maximal effect; % of control where 0% means no effect; nearly all actives have a fitted effect of over 45% in size
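Cells were plated at 1500 per well in phenol red-free DMEM with 5% equine and 5% calf serum. Tebufenozide (100 nM final) and compounds were added, then ATPlite reagent, and luminescence was read.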
An asterisk follows results filed as active; ? = inconclusive; nt = not tested or not shown; [ ] = remark or other dose. Unless noted, the call rests on the fitted dose curve; in most records, active means well fitted curve in the direction sought with a large enough effect; inconclusive means small, poorly fitted or top-dose-only effect, or another doubt; inactive means no such curve, though single readings can be large; an effect the other way counts as inactive or inconclusive.

SMILES | IMPase cell inh | HPGD block | IMPase Li inh | HTT aggregate | ALDH1A1 block | HTT cytoprotect
Oc1cc2c(cc1O)[C@H]1c3ccccc3CN[C@@H]1CC2 | 6 | nt | nt | nt | nt | -5%[1.9 µM]
CC(C)[C@]1(NC(=O)[C@H]2C=C3c4cccc5[nH]cc(c45)C[C@H]3N(C)C2)O[C@@]2(O)[C@H]3CCCN3C(=O)[C@H](Cc3ccccc3)N2C1=O | nt | nt | nt | nt | nt | 6%
O=[N+]([O-])c1ccc2c3c(cccc13)CC2 | nt | -28% | 6% | nt | 3.2µM* | ?
C[As+](C)(c1ccc(Br)c([N+](=O)[O-])c1)c1ccc(Br)c([N+](=O)[O-])c1.O=[N+]([O-])O | nt | -2% | -4% | nt | 32%[13.5 µM] | 1%[10 µM]
Cn1ccc(NC(=O)CCl)n1 | nt | nt | 3% | ? | 20µM* | -284%
O=C(O)[C@H](Cc1cnc[nH]1)N1C(=O)c2ccccc2C1=O | nt | -1% | -8% | nt | -7%[13.5 µM] | -1%[10 µM]
CCN(CC)CCN=Cc1c(O)n(CCC2=CCCCC2)c(=O)[nH]c1=O | 7 | -6% | 36%[38.3 µM] | -10% | ? | 13%
CC1CCN(CC(=O)c2ccc3c(c2)OCCO3)CC1 | nt | nt | 7% | 1% | 7.9µM* | -84%
[O-][Br+2]([O-])O | nt | -8% | 4% | nt | ? | ?
CCCn1c(C(=O)c2ccc(OC)cc2)nc2ccccc21 | nt | nt | 12% | -6%[9.22 µM] | -11% | 11%[10 µM]
O=C1NC(=O)[C@]2(Cc3ccccc3N3CCN(c4ccccc4)CC32)C(=O)N1Cc1ccccc1 (stereo not given in full) | -1 | -17% | -3%[38.3 µM] | 22% | 22µM* | -8%
CCn1nc(-c2cccs2)nc2c(=O)n(C)c(=O)nc1-2 | ? | -30% | 37%[38.3 µM] | 18µM* | ? | -92%[10 µM]
CCCCCn1c(SCCCC)nc2c1c(=O)[nH]c(=O)n2C | -1 | 14µM* | 31%[38.3 µM] | -14% | 20µM* | -8%[10 µM]
O=C1NC(=O)N(c2ccccc2F)C(=O)/C1=C/c1ccc(Sc2nc3ccccc3[nH]2)o1 | nt | 3.5µM* | ? | -3% | 10µM* | 18%[10 µM]
CC[C@H](CO)NC(=O)[C@@H]1C=C2c3cccc4[nH]cc(c34)C[C@@H]2N(C)C1 | 0 | nt | nt | nt | nt | -1%[1.9 µM]
S=C=NCc1ccccc1 | nt | ? | 29% | nt | 2.8µM* | -20%
N#C/C(=C\c1ccc(O)c(O)c1)C(N)=S | ? | 8.9µM* | 13% | nt | 2.2µM* | -14%
C[C@@]12CC[C@H]3[C@@H](CCC4=CC(=O)CC[C@]43C)[C@H]1CC[C@H]2C(=O)CO | -5[20.6 µM] | -6% | 7% | -6%[20.6 µM] | 5µM* | -61%[17.1 µM]
O=C(O)C[SH+]CC(=O)O.O=C(O)C[SH+]CC(=O)O.[Cu] | nt | -5% | 15% | nt | nt | nt
Cl/C=C/CCl | nt | -5% | 5% | nt | -3% | 0%
CCCCC/C=C\C/C=C\C/C=C\C/C=C\CCCC(=O)NCCCl | nt | ? | 3% | nt | ? | -21%
Cc1cc(NC(=O)CCl)nn1C | nt | nt | -4% | 12%[9.22 µM] | ? | 27%[10 µM]
CC(C)(C)c1cc([N+](=O)[O-])cc(C(C)(C)C)c1O | nt | nt | 24% | 7.9µM* | -3% | -33%
CC(C)(O)C1O[C@H]2CC[C@@]3(C)[C@@](O)(CC[C@H]4Cc5c([nH]c6ccccc56)[C@@]43C)C2=CC1=O (stereo not given in full) | nt | nt | 20% | nt | -7% | -121%
Cc1ncsc1CCOC(=O)c1ccc([N+](=O)[O-])cc1 | -2 | -17% | 27% | 0% | -9% | 16%[10 µM]
C[C@H]1C2C=C[C@H]1[C@@H](C(=O)O)[C@@H]2c1c2ccc(=O)c(O)c-2oc2c(O)c(O)ccc12 | nt | 3.5µM* | 2% | nt | -4%[13.5 µM] | nt
CCCCCC1C(=O)O[C@H](C)[C@@H](NC(=O)c2cccc(NC=O)c2O)C(=O)OC(C)C1OC(=O)CC(C)C (stereo not given in full) | nt | ? | 22% | nt | 6% | nt
O=C(O)CN1CCN(CC(=O)O)CC(=O)[O][Hg][O]C(=O)C1 | nt | 0.04µM* | 3% | nt | 1.6µM* | -45%[10 µM]
